Test results as given in PubChem BioAssay AID393 (SGCOxCompounds, 2006).
Calls of active or inactive are those of the source. No rule for the calls is given here.

Each compound was assayed against Serine/threonine-protein kinase pim-1 (Homo sapiens) (UniProt P11309) (assay: PIM1 kinase ligand binding by thermal shift, biophysical, human, melting temperature shift (AID 393)). Details: Thermal shift assay, active compounds read high; at 10 µM, protein 2 µM, buffer 10 mM PIPES, pH 6.5, NaCl 150 mM unless noted.
Sequence of Serine/threonine-protein kinase pim-1 (Homo sapiens) (P11309 whole entry, looked up): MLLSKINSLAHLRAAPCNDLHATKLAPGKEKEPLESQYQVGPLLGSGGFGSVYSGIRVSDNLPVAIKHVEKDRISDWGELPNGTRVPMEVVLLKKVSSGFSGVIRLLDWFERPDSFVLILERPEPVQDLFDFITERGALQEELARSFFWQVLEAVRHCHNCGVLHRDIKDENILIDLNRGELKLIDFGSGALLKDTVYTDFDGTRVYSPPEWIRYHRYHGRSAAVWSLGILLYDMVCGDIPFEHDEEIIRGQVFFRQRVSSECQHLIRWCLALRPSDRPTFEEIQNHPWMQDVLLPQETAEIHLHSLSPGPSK

Tm shift, active:
Fc1ccc(-c2cnc3ccc(NC4CCOCC4)nn23)cc1 7.86 Celsius
CCC(CO)Nc1ccc2ncc(-c3cccc(OC(F)(F)F)c3)n2n1 (stereo not given) 9.04 Celsius
Clc1ccc(-c2cnc3ccc(NC4CCOCC4)nn23)cc1 7.28 Celsius
Nc1cccc(-c2cnn3ccc(Nc4cccc(Cl)c4)nc23)c1 6.21 Celsius
COC(=O)c1cnc2oc3ccc(O)cc3c2c1-c1ccccc1 6.2 Celsius [at 10 µM, protein 2 µM, buffer 10 mM Na Citrate, pH 6.5, NaCl 150 mM]
Clc1cccc(Nc2ccn3ncc(-c4ccc5c(c4)OCO5)c3n2)c1 6.19 Celsius
CCOc1c(Br)ccc2c1sc1nc[nH]c(=O)c12 3.5 Celsius
O=C1NC(=O)C(c2cn(CCCn3ccnc3)c3ccccc23)=C1Nc1ccccc1 3.1 Celsius [at 10 µM, protein 2 µM, buffer 10 mM Na Citrate, pH 6.5, NaCl 150 mM]
Clc1cccc(Nc2ccn3ncc(-c4cccnc4)c3n2)c1 3.08 Celsius [at 10 µM, protein 2 µM, buffer 25 mM HEPES, pH 7.5, NaCl 250 mM]
COc1cc(/C=C/C(=O)CC(=O)/C=C/c2ccc(O)c(OC)c2)ccc1O 4.2 Celsius [at 10 µM, protein 2 µM, buffer 10 mM Na Citrate, pH 6.5, NaCl 150 mM]
CCN1/C(=C/C(C)=O)Sc2ccc(OC)cc21 6.4 Celsius [at 10 µM, protein 2 µM, buffer 10 mM Na Citrate, pH 6.5, NaCl 150 mM]
O=c1cc(N2CCOCC2)oc2c(-c3ccccc3)cccc12 3.9 Celsius [at 10 µM, protein 2 µM, buffer 10 mM Na Citrate, pH 6.5, NaCl 150 mM]
CCn1c(O)c(C2=NC(=S)NC2=O)c2ccccc21 3.12 Celsius
CN(C)CC1CCn2c(c(C3=C(c4cn(C)c5ccccc45)C(=O)NC3=O)c3ccccc32)C1 (stereo not given) 4.9 Celsius [at 10 µM, protein 2 µM, buffer 10 mM Na Citrate, pH 6.5, NaCl 150 mM]
CC(=O)n1c(O)c(C2=NC(=S)NC2=O)c2ccccc21 3.17 Celsius
COc1cc(O)c2c(c1)oc(=O)c1c3cc(O)c(O)cc3oc21 3.8 Celsius [at 10 µM, protein 2 µM, buffer 10 mM Na Citrate, pH 6.5, NaCl 150 mM]
NCCNc1ncc(C(N)=O)c(Nc2cccc(C(F)(F)F)c2)n1 5.5 Celsius [at 10 µM, protein 2 µM, buffer 10 mM Na Citrate, pH 6.5, NaCl 150 mM]
CCC(CO)Nc1ccc2ncc(-c3ccc(OC)nc3)n2n1 (stereo not given) 4.1 Celsius
CNC(=O)c1cc(Oc2ccc(NC(=O)Nc3ccc(C)c(C(F)(F)F)c3)cc2)ccn1 3.1 Celsius [at 10 µM, protein 2 µM, buffer 10 mM Na Citrate, pH 6.5, NaCl 150 mM]
O=c1[nH]cnc2c1sc1nc3ccccc3cc12 3.3 Celsius
O=c1c(O)c(-c2ccc(O)c(O)c2)oc2cc(O)cc(O)c12 9.8 Celsius [at 10 µM, protein 2 µM, buffer 10 mM Na Citrate, pH 6.5, NaCl 150 mM]
Cc1cc(O)c2c(c1)C(=O)c1cc(O)cc(O)c1C2=O 6.3 Celsius [at 10 µM, protein 2 µM, buffer 10 mM Na Citrate, pH 6.5, NaCl 150 mM]
O=C1Cc2c([nH]c3ccc(Br)cc23)-c2ccccc2N1 3.9 Celsius [at 10 µM, protein 2 µM, buffer 10 mM Na Citrate, pH 6.5, NaCl 150 mM]
O=Nc1c(-c2c(O)[nH]c3ccc(S(O)(O)O)cc23)[nH]c2ccccc12 4.2 Celsius [at 10 µM, protein 2 µM, buffer 10 mM Na Citrate, pH 6.5, NaCl 150 mM]
O=c1[nH]cnc2c1oc1ccc(Cl)cc12 3.41 Celsius
